Screens as filed in PubChem.
KinaseGlo FLuc = blocks Kinase-Glo luciferase, a counter-screen artifact. Potency, µM (highest dose often 38.3 µM), inactives show at the highest dose activity change, negative = inhibition, hits mostly inhibitors. 0.28% of 200,000 active. AID 1379. Q27757. Kinase-Glo luciferase, ATP luminescence, 8 min; active means well fitted inhibition curve with a large enough effect; inconclusive means small, poorly fitted or top-dose-only effect; further: potency means the concentration at half of the fitted maximal effect; nearly all actives have a fitted effect of over 60% in size
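Inhibition of Kinase-Glo luciferase light generation was assessed at 10 uM ATP in pH 7.2 imidazole buffer, with luminescence measured after eight minutes at ambient temperature.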
Lamin A splicing = LMNA splicing modulation | HeLa LMNA splicing GFP/RFP minigene ratio, 48 h | Potency, µM (titrated, usually from 46.1 µM), for inactives: at the top dose ratio change, negative = inhibition, most hits filed as inhibitors | 0.01% of 200,000 active | AID 1487; active means well fitted inhibition curve with a large enough effect in the signal ratio, with a control signal flat, not every such curve was filed as active; inconclusive means small, poorly fitted or top-dose-only effect, or effect the other way, or a change in a side signal; the % refers to the signal ratio; further: potency means the concentration at half of the fitted maximal effect
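S3 HeLa stable clones carrying a lamin A-EGFP splicing minigene plus DsRed2 were seeded at 600 cells/well in Opti-MEM with 2% FBS, pin-dosed and incubated 48 h at 37°C. Acumen cytometry (488 nm) gave the GFP/RFP total-intensity ratio.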
HPGD inh = inhibitors of human 15-hydroxyprostaglandin dehydrogenase (HPGD); Potency, µM, without a hit: top-dose activity change, negative = inhibition, most hits filed as inhibitors; 4.3% of 150,000 active; purified HPGD, NADH fluorescence kinetic, PGE2 substrate; P15428; further: potency means the concentration at half of the fitted maximal effect
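20 nM HPGD preincubated 15 min at room temperature with compound in 50 mM Tris-HCl pH 8, 0.01% Tween 20. Started with 1 mM NAD+ and 30 uM prostaglandin E2; NADH fluorescence (360/450 nm) read 5 times over 30-s intervals, last minus first.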
PNC assembly inh = inhibitors of perinucleolar compartment assembly | PC3M PTB-GFP, PNC prevalence imaging, 16 h; stronger effect = lower value | activity change (PNC), negative = inhibition, % at 10 µM | 3.1% of 140,000 active;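 active means readout at or below -70, meaning at least 70% loss of cells showing the perinucleolar compartment, a nuclear body marking cancer cells; inconclusive means readout between -30 and a set limit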;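 further: plate controls were DMSO wells for no effect and camptothecin positive control wells for full effect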
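Read-out is percentage of cells bearing a perinucleolar compartment, from automated 20x imaging of fixed, Hoechst-stained PC3M PTB-GFP cells. Cells were seeded 4 h, then exposed 16 h to compound (23 nl of library stock) in duplicate plates.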
ALDH1A1 block = blocks purified human ALDH1A1 activity; Purified ALDH1A1, NADH fluorescence, propionaldehyde substrate; AID 1030; P00352; 7.3% of 220,000 active; Potency, µM (doses to about 75.3 µM), without a hit: at the top dose activity, negative = inhibition, most hits filed as inhibitors;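 further: potency means the concentration at half of the fitted maximal effect; plate controls were no enzyme wells and a reference inhibitor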
Target sequence (P00352 whole entry, looked up): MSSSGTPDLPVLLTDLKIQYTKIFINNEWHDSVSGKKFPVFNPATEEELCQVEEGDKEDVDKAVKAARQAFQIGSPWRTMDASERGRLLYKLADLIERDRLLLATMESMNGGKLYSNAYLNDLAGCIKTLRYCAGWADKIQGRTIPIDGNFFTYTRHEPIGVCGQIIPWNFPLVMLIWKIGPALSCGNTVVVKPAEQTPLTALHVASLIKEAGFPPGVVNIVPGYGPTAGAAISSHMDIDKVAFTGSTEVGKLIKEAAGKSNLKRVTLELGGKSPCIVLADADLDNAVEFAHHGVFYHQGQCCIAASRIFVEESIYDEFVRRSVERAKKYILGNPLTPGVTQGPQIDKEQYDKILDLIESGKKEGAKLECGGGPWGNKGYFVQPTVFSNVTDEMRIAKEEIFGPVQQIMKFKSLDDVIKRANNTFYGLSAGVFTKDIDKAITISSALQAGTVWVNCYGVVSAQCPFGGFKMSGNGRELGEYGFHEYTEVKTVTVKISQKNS
The depositor's hits bear a star; ? = inconclusive; · = no result given; [ ] = another dose, or the depositor's remark. A selection: hits, their analogues and other compounds. The true share with any hit is near 10%. Unless noted, the call rests on the fitted dose curve; in most records, active means well fitted inhibition curve with a large enough effect (not every such curve was filed as active); inconclusive means small, poorly fitted or top-dose-only effect, or another doubt; inactive means no such curve, though single readings can be large or run the other way. Unless noted, on the % scale 0 is the no-effect control and ±100 the full control effect.

SMILES | KinaseGlo FLuc | Lamin A splicing | HPGD inh | PNC assembly inh | ALDH1A1 block
Cc1ccccc1-c1ccc(Nc2ccc(N3CCOCC3)cc2)nn1 | -26% | ? | -22% | 43 | 8.9µM*
Cn1cc(SCC(=O)N2CCOCC2)c2ccccc21 | -1% | -10% | -13% | -108* | 4%
COc1ccc(-n2c(=O)c(-c3ccc(Cl)cc3)nc3cnc(N4CCOCC4)nc32)cc1 | 1% | · | -13% | · | ?
CCn1c(=O)cc(OCC(=O)N2CCCC2)c2ccccc21 | 16% | -11% | -12% | 10 | -13%
CC(=O)Oc1cc(OC(C)=O)c2c(C)cc(=O)oc2c1 | 0% | 3% | -21% | ? | ?
Cn1c(Cc2cccs2)nnc1SC/C=C/c1ccccc1 | 1% | -1% | -27% | -100* | -5%
CCOc1ccc(-c2ccc(SCC)nn2)cc1 | ? | -2%[46 µM] | · | · | -16%
O=C1c2oc3ccccc3c(=O)c2C(c2cccc(F)c2)N1CCCO (stereo not given) | -6% | -2% | 1% | 19 | 14µM*
C=CCn1cc(/C=N/NC(=O)COc2cccc3cccnc23)c2ccccc21 | -2% | -10% | -10% | -12 | 18µM*
O=C(O/N=C1\CCS(=O)(=O)c2sccc21)c1ccc(F)cc1 | -1% | 2%[46 µM] | · | · | -3%
O=C(CCCCC(=O)N1CCN(c2ccccc2)CC1)N1CCN(c2ccccc2)CC1 | -1% | ? | -2% | 19 | -13%
CCCCn1cc(S(=O)(=O)c2ccc(Cl)cc2)c(=O)c2cc(F)c(N3CCCCC3)cc21 | · | 12%[46 µM] | · | · | ·
CCOC(=O)C(C)Sc1nc2c(c(=O)[nH]c(=O)n2C)n1C/C=C(/C)Cl (stereo not given) | 3% | -1% | 22µM* | 14 | 7.1µM*
CCOc1ccc(S(=O)(=O)Nc2ccc(S(=O)(=O)N3CCCC3)cc2)cc1 | 3% | -11% | -7% | 34 | 3.2µM*
O=C(COc1ccccc1)Nc1ccccc1NS(=O)(=O)c1cccs1 | 0% | 2% | -9% | -100* | -2%
CCOC(=O)CSC1=C(C#N)C(c2ccc(OC)cc2)C2=C(CC(C)(C)CC2=O)N1 (stereo not given) | 6% | ? | ? | -3 | ?
CNc1cc(OC)c(C(=O)N[C@@H]2CCN(Cc3ccccc3)[C@H]2C)cc1Cl | -2% | · | -16% | · | 1%
CCOC(=O)c1ccc(/C=C2/C=C(c3ccccc3)N(c3ccc(Cl)c(C(=O)O)c3)C2=O)cc1 | -6% | ? | -23% | 26 | 11µM*
Cc1cccn2c(=O)c(/C=N/O)c(N3CCCCC3)nc12 | -2% | 14% | 2µM* | -29 | ?
COc1ccc(CC(=O)NCc2nc3cccnc3n2Cc2ccc(F)cc2)cc1OC | · | -12%[46 µM] | · | · | ·
CCN(CC)c1ccc(/C=c2/sc3nnc(-c4ccccc4C)n3c2=O)cc1 | 4% | 10% | -9% | -26 | 10%
CCC(=O)Nc1ccccc1C(=O)OCc1ccc(C(=O)c2ccccc2)cc1 | -1% | 10% | 14µM* | 4 | ?
Cc1nc(SC2CC(=O)N(c3ccc([N+](=O)[O-])cc3)C2=O)nc2c1CCCC2 (stereo not given) | -6% | 4% | -19% | 17 | 1.8µM*
COc1ccc(S(=O)(=O)N(CCc2ccccc2)CC(=O)NCCCO)cc1 | -4% | 2% | -5% | 9 | 8.9µM*
CCNC(=S)N/N=C(\C)c1ccc2ccccc2c1 | -1% | · | · | · | 33%
COc1ccccc1CNC(=O)CN1C(=O)CSc2c1c(C)nn2-c1ccccc1 | · | -11%[46 µM] | · | · | ·
